Test results as given in publication PMC4336329 (PLoS ONE, 2015).
The campaign covered roughly 310,000 compounds. About 14,000 (4.5%) showed an effect of 50% or more. The effect is printed as a negative number. Shown is part of a subset that was picked to be rich in strong results.

biological target: human ether-à-go-go-related gene (hERG) potassium channel (human, UniProt Q12809); test: primary screen, population patch clamp on CHO cells stably expressing hERG; higher = less effect of the substance
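Also: peak tail current of the secondary pulse compared with the same well before compound.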

Chain of human ether-à-go-go-related gene (hERG) potassium channel (Q12809 whole entry, looked up): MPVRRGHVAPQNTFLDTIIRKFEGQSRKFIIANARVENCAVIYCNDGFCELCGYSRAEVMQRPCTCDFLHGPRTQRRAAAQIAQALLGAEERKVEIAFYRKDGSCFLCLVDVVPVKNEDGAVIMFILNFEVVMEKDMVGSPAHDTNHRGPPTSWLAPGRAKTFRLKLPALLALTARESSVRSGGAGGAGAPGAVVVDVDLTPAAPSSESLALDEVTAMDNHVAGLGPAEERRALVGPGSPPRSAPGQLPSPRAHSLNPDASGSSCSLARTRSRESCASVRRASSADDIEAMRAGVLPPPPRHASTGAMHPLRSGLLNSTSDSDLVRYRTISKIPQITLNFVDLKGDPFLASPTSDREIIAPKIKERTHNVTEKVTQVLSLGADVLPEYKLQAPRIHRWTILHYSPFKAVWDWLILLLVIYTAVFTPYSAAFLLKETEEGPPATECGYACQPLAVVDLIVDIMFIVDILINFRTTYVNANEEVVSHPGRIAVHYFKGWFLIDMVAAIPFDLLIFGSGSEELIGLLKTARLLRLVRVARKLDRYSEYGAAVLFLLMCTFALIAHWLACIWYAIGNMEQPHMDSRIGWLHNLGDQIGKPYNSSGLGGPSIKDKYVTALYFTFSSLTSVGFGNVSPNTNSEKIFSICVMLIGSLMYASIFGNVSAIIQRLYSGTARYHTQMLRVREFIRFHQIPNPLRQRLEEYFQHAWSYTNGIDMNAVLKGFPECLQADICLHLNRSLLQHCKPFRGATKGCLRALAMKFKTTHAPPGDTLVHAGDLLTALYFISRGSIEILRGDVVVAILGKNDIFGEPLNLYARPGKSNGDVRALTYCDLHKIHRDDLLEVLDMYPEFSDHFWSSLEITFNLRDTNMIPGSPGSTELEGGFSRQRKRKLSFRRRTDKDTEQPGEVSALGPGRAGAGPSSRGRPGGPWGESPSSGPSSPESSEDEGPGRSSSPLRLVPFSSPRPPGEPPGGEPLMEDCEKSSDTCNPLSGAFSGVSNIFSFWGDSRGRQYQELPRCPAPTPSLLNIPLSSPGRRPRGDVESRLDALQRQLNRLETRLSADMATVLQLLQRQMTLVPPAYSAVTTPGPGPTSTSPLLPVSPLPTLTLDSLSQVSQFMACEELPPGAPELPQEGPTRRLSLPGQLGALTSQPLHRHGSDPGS

Compared with Nc1cc(N)nc(SCC(=O)NCc2ccco2)n1, Cc1ccc(CNC(=O)CSc2nc(C)cs2)cc1 is higher in “hERG current change (%, negative = inhibition) at 10uM” value: 9.13% for the first, 15.4% for the second.

Going from Cc1cccn2c(=O)c3cc(C(=O)NC4CCCC4)c(=N)n(CCc4ccccc4)c3nc12 to COc1ccc(CCn2c(=N)c(C(=O)NC3CCCC3)cc3c(=O)n4cccc(C)c4nc32)cc1, the “hERG current change (%, negative = inhibition) at 10uM” value falls from -74.5% to -77.8%.

Going from CCCn1c(=N)c(C(=O)NC2CCCC2)cc2c(=O)n3cccc(C)c3nc21 to Cc1cccn2c(=O)c3cc(C(=O)NC4CCCC4)sc3nc12, the “hERG current change (%, negative = inhibition) at 10uM” value rises from -77.4% to -22.8%.

Compared with CCCc1c(-c2ccc(O)cc2)nn(-c2ccc(O)cc2)c1-c1ccc(O)cc1, Cc1ccc(-n2nc3c(=O)n(CCCC(=O)NCc4cccc(F)c4)nc(C)c3c2C)cc1 is lower in “hERG current change (%, negative = inhibition) at 10uM” value: 12.6% for the first, -21.7% for the second.

Compared with CCN(CC)C(=O)CSc1nnc([C@H](CCSC)NC(=O)OC(C)(C)C)o1, CCCC(OC(=O)CC1Sc2ccccc2NC1=O)C(=O)NCc1ccco1 (centres unmarked) is lower in “hERG current change (%, negative = inhibition) at 10uM” value: -8.26% for the first, -13.8% for the second.

Compared with CC1=CC(C)(C)N(C(=O)C(C)N2C(=O)c3ccccc3C2=O)c2ccc(C)cc21 (centres unmarked), Cc1ccc2nc(N3CC(C)OC(C)C3)nc(-c3ccccc3)c2c1 (centres unmarked) is higher in “hERG current change (%, negative = inhibition) at 10uM” value: 2.88% for the first, 5.88% for the second.

First: COC(=O)c1ccc(NS(=O)(=O)c2cc3c4c(c2)C(C)C(=O)N4CCC3)cc1 (centres unmarked)
Second: COc1cccc(N2C(=O)CC(N3CCc4ccccc4C3)C2=O)c1 (centres unmarked)
The “hERG current change (%, negative = inhibition) at 10uM” value of the first is lower: 2.73% for the first, 13.1% for the second.

Compared with Fc1cccc2sc(Nc3nc4cc5c(cc4s3)OCO5)nc12, CN(C)CC/C=C1/c2ccc(F)cc2Sc2ccc(Cl)cc21.Cl is lower in “hERG current change (%, negative = inhibition) at 10uM” value: 20.3% for the first, 5.06% for the second.

Compared with COC(=O)C1CCN(C(=O)COC(=O)c2ccc(=O)n(Cc3ccccc3)n2)CC1, CCOC(=O)C1(Cc2cccc(OC)c2)CCN(Cc2ccccc2)CC1 is lower in “hERG current change (%, negative = inhibition) at 10uM” value: -4.78% for the first, -40.3% for the second.

Going from CC(C)CN(C(=O)COC(=O)c1ccc(-c2ccccc2)cc1)C1CCS(=O)(=O)C1 (centres unmarked) to CCOC(=O)c1ccccc1NC(=O)COC(=O)C1=COCCO1, the “hERG current change (%, negative = inhibition) at 10uM” value falls from 17.5% to 4.78%.

First: CCOc1cc(/C=N/NC(=O)Cc2ccc(C(F)(F)F)cc2[N+](=O)[O-])c(Br)cc1OC
Second: CC(C)(C)N/N=C/c1cc(Cl)cc([N+](=O)[O-])c1O.Cl
The “hERG current change (%, negative = inhibition) at 10uM” value of the first is higher: 8.3% for the first, -10.9% for the second.

First: CC[N+](C)(C)CC/C=C1/c2ccccc2Sc2ccc(Cl)cc21.[Br-]
Second: CCCCCC[N+](C)(C)CC/C=C1/c2ccccc2Sc2ccc(Cl)cc21.[Br-]
The “hERG current change (%, negative = inhibition) at 10uM” value of the first is higher: -25.3% for the first, -75.2% for the second.

Going from CCCCCCCCCCC[N+](C)(C)CC/C=C1/c2ccccc2Sc2ccc(Cl)cc21.[Br-] to CCCCCCCCCC[N+](C)(C)CC/C=C1/c2ccccc2Sc2ccc(Cl)cc21.[Br-], the “hERG current change (%, negative = inhibition) at 10uM” value falls from -32.8% to -76.6%.

Going from CN(C)CC/C=C1/c2ccccc2Sc2c(O)cc(Cl)cc21 to Cc1nc2ccccn2c1C(=O)CSc1ccc(Cl)cc1Cl, the “hERG current change (%, negative = inhibition) at 10uM” value rises from -47.5% to -4.24%.

Compared with O=C1NC(=S)S/C1=C/c1ccc(Oc2cnccn2)cc1, Cc1ccc(OCC(=O)NCCc2c[nH]c3ccccc23)cc1 is lower in “hERG current change (%, negative = inhibition) at 10uM” value: 20% for the first, 17.1% for the second.

Compared with Cc1cccc(C(=O)NC(=S)N2CCN(C(=S)NC(=O)c3cccc(C)c3)CC2)c1, CCOC(=O)C1(Cc2cccc(OC)c2)CCN(Cc2cccc(O)c2)CC1 is lower in “hERG current change (%, negative = inhibition) at 10uM” value: -0.873% for the first, -54.7% for the second.

First: Cc1ccc(CSCC(=O)N2CCOCC2)cc1
Second: CCOC(=O)C1(Cc2cccc(OC)c2)CCN(Cc2ccc3c(c2)OCCO3)CC1
The “hERG current change (%, negative = inhibition) at 10uM” value of the first is higher: 8.89% for the first, -38% for the second.

First: O=C(NNC1=C(C(=O)C(F)(F)F)CCC1)c1cccc(Cl)c1
Second: CCOC(=O)C1(Cc2cccc(OC)c2)CCN(Cc2csc(C(C)=O)c2)CC1
The “hERG current change (%, negative = inhibition) at 10uM” value of the first is higher: 7.77% for the first, -41.1% for the second.

Compared with CCOC(=O)C1(Cc2cccc(OC)c2)CCN(Cc2ccc(OC)c(O)c2)CC1, CCOC(=O)C1(Cc2cccc(OC)c2)CCN(Cc2ccc(OC)c(OC)c2)CC1 is higher in “hERG current change (%, negative = inhibition) at 10uM” value: -77.9% for the first, -68.8% for the second.

Compared with CCOC(=O)C1(Cc2cccc(OC)c2)CCCN(Cc2cc(OC)c(O)c(OC)c2)C1 (centres unmarked), CCOC(=O)C1(Cc2cccc(OC)c2)CCN(CCO)CC1 is lower in “hERG current change (%, negative = inhibition) at 10uM” value: -33.7% for the first, -54.3% for the second.

First: CCOC(=O)C1(Cc2cccc(OC)c2)CCN(CC(O)CO)CC1 (centres unmarked)
Second: COc1ccc([C@H]2CC(=O)C=C(c3cccc(OCc4ccccc4)c3)C2)cc1
The “hERG current change (%, negative = inhibition) at 10uM” value of the first is lower: -4.39% for the first, 10.8% for the second.

Going from Cc1onc(-c2ccccc2Cl)c1C(=O)N1CCN(c2ncccn2)CC1 to COc1cc2c(C)nc(C)c(C#N)c2cc1OC.Cl, the “hERG current change (%, negative = inhibition) at 10uM” value falls from 2.45% to -5.92%.
